Measured potencies and affinities stand elsewhere. The source made the active and inactive calls.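 Rule for the calls: active = falling luciferase signal whose fitted half-maximal concentration is at most twice the top tested dose; inconclusive = flat inhibition between 30 and 70% or a poor curve fit; inactive = the rest.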

This test is described as follows: off-target signal loss in HeLa-CEM21 co-culture – HeLa F-luc CTL cells, cherry-picked, counter-screen for HIV-1 Env fusion inhibitor project, dose response (AID 652040).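 Note: 0% = median of neutral control wells and -100% = doxycycline 40 µg/mL wells; more negative values mean stronger loss of luciferase signal.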 Particulars: HeLa-F-luc CTL cells with CEM21, firefly luciferase counterscreen; series mostly up to 35 µM. For orientation: Counterscreens check selectivity or assay interference.
`COc1ccc(N2CCN(C(=O)C3CCC(Cn4c(=S)[nH]c5ccccc5c4=O)CC3)CC2)cc1` (stereo not given): the outcome was inactive.
`CC1CCCCN1S(=O)(=O)c1ccc(C(=O)Nc2nnc(-c3cccs3)o2)cc1` (stereo not given): the result was inactive.
Turning to `C=CCN1C(=S)CC(c2ccccc2)=Nc2ccccc21`, the compound was classed as inactive.
In the case of `O=C(CCNC(=O)c1ccc(Br)cc1)NNC(=O)COc1ccccc1F`, the result was inactive.
With `COCCCn1c(-c2ccc(S(=O)(=O)N3CCOCC3)cc2)csc1=Nc1ccccc1`, the call was inactive.
Take `CC(OC(=O)c1ccc(NC(=O)CC#N)cc1)C(=O)NCCC1=CCCCC1` (stereo not given): the call was inactive.
Same read-out and setting: the entry for `O=C(COC(=O)c1ncc(Cl)c(Cl)c1Cl)NCc1cccs1` is “inactive”.
The same measure, in the same setting: to `C=CC[n+]1c(-c2ccc(C)cc2)csc1NNC(=O)Nc1ccccc1` belongs “inactive”; to `c1ccc(CSc2nnc([C@@H]3CCCN3)o2)cc1`, “inactive”; to `COc1ccc(CCN(Cc2cccs2)S(=O)(=O)c2ccc(-n3cnnn3)cc2)cc1OC`, “inactive”.
Still for that read-out and setting: the entry for `CCOC(=O)CN1CCCc2nc(C)c(C)cc21` is “inactive”.
Take `CCN(c1nc(N)c(C(=O)N=C(N)N)nc1Cl)C(C)C`: the compound was classed as inactive.
The same measure, in the same setting: the entry for `CCCCCCCn1c2c(c(=N)c3c1CCC3)CCCC2` is “inactive”; for `Cc1nc2ccccc2c2oc(C(=O)NCc3ccc4c(c3)OCO4)cc12` it is “inactive”.
Take `c1coc(CNc2c3c(nc4ccccc24)CCC3)c1`: the compound was classed as inactive.
For the compound `Nc1nc2c(ncn2[C@@H]2O[C@H](C(=O)NCC(c3ccccc3)c3ccccc3)[C@@H](O)[C@H]2O)c(=O)[nH]1`, the call was inactive.
Regarding `Cc1cc(C(=O)N2CCC(C(=O)O)CC2)c(C(F)(F)F)o1`, the compound was classed as inactive.
Still for that read-out and setting: the entry for `COc1ccc(-c2cc(C(=O)NNC(=S)NC(=O)c3c(-c4ccccc4)noc3C)[nH]n2)cc1` is “inactive”.
For the compound `N#Cc1ccc(CSc2nnc(COc3ccccc3)n2-c2ccccc2)cc1`, the compound was classed as inactive.
Turning to `O=C(c1ccccc1)N1CCC(c2nc(-c3ccc(S(=O)(=O)NCC4CCCO4)cc3)no2)CC1` (stereo not given), the call was inactive.
Regarding `C=CC[n+]1c(-c2ccc(OC)c(OC)c2)csc1NNC(=O)Nc1ccccc1`, the call was inactive.
Still for that read-out and setting: to `COc1ccc(C(O)c2nc3ccccc3n2C)cc1OC` (stereo not given) belongs “inactive”; to `Cc1ccc(OCCN2CCN(c3ncnc4sc(C)c(C)c34)CC2)cc1`, “inactive”; to `c1ccc2c(c1)OCC(CNc1ncnc3nc[nH]c13)O2` (stereo not given), “inactive”.
On to `COc1ccccc1N/C(N)=N/c1nc(CSc2ccc(C)cc2)cc(=O)[nH]1`, for which the outcome was inactive.
On to `Cc1ccc(-n2nnnc2-c2cnn(-c3ccc(F)cc3)c2C(F)(F)F)cc1`, for which the outcome was inactive.
In the case of `COc1ccc(/C(C)=N/NC(=O)c2cccc(S(=O)(=O)N3CCCC3)c2)c(O)c1`, the activity change, negative = inhibition is 27.9% [at 8 µM] (inactive).
As for `O=C(NCCCN1CCc2ccccc2C1)Nc1ccc(Cl)cc1`, the call was inactive.
Still for that read-out and setting: the entry for `C[C@H](CO)N1C[C@H](C)[C@@H](CN(C)C(=O)NC2CCCCC2)Oc2c(cccc2N(C)C)C1=O` is “inactive”.
The same measure, in the same setting: to `COc1cc(-c2cc(OC)c(O)c(OC)c2)cc(OC)c1O` belongs “inactive”; to `CC(=O)c1c(C)[nH]c(C(=O)OCC(=O)Nc2c(C)cccc2C)c1C`, “inactive”.
Same read-out and setting: the entry for `CCCCNC(=O)C[C@H]1C[C@@]2(C(=O)OC)C(=C[C@H](C(C)(C)C)O[C@@H]2C)N(Cc2ccc3c(c2)OCO3)C1=O` is “inactive”; for `COc1ccc(OC2C(=O)N(Cc3ccc4c(c3)OCO4)C2c2cccs2)cc1` (stereo not given) it is “inactive”.
Turning to `O=C(c1ccccc1)N1CCN(c2ncnc3sc4c(c23)CCC4)CC1`, the compound was classed as inactive.
As for `c1ccc2c(c1)CCN(c1ncnc3c1[nH]c1ccccc13)C2`, the compound was called inactive.
Consider `COC(=O)[C@]12CCCCC=C1N(Cc1ccco1)C(=O)[C@H](CC(=O)NCCc1ccccc1OC)C2`, for which the compound was classed as inactive.
On the same count and under the same terms, to `CSc1ncccc1C(=O)OCC(=O)Nc1ccc(C)c(S(=O)(=O)N2CCOCC2)c1` belongs “inactive”; to `O=C1COc2ccc(-c3csc(=Nc4ccc(OC(F)F)cc4)n3CC3CCCO3)cc2N1` (stereo not given), “inactive”; to `CCc1nc(N2CCCCC2)c2oc3ccccc3c2n1`, “inactive”.
The same measure, in the same setting: to `O=C(Nc1cc2c3c(c1)CC(=O)N3CCC2)c1ccc(Cl)cc1` belongs “inactive”.

The values above are taken from PubChem BioAssay AID652040 (Broad Institute, 2013).
